Among all 1,100 compounds or so, about 860 (78%) were called active. Inconclusive results (about 19%) are left out. Calls come from the whole dose curve; as a rule, active = well fitted activation curve with a large enough effect; inconclusive = small, poorly fitted or top-dose-only effect; inactive = flat fitted curve, though single readings scatter. So high a share suggests a set chosen from earlier hits. The list shows a part of the results.
Experiment: qHTS of Nrf2 Activators: Hit Validation in Primary Assay; note: nearly all actives have a fitted effect of over 70% in size
Settings: Nrf2/ARE reporter cell assay; Potency: activation; series mostly up to 46.1 µM
Procedure, shortened: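 Luminescence from Steady-Glo lysis reagent, read after 30 min, reported ARE-luciferase activity in AREc32_fluc stable cells. Compounds were tested at several concentrations, incubated 24 h at 37 °C with 5% CO2 following overnight seeding.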
For `CS(=O)(=O)c1nc(S(=O)(=O)c2ccc(Cl)cc2)c(N2CCN(CCO)CC2)s1`, the Potency was 8.2 µM (active). For `C/C(=N\NC(=O)COc1ccccc1[N+](=O)[O-])c1cccs1`, the Potency was 6.51 µM (active). For `COc1ccccc1C(=O)NCc1nc2cccnc2n1Cc1ccc(F)cc1`, the Potency was 2.91 µM (active). For `c1ccc2c(-c3nc4ncccc4o3)cccc2c1`, the Potency was 6.51 µM (active). With `CC(=NNC(=O)CSc1nc2ccccc2o1)c1ccco1` the Potency was 7.31 µM (active). For `O=c1[nH]n(Cc2ccccc2)c(=O)c2ccccc12`, the Potency was 4.11 µM (active). With `CC(=O)c1sc(Nc2ccccc2)nc1C` the Potency was 18.4 µM (active). For `Cc1cc(C)c2oc(-c3ccc(C)c(NC(=O)/C=C/c4ccco4)c3)nc2c1`, the Potency was 2.91 µM (active). With `O=C(CSc1nc2cc(Cl)ccc2s1)c1ccco1` the Potency was 1.84 µM (active). In the case of `O=c1nc2c(-c3ccccc3F)n[nH]n2c2ccccc12`, the Potency is reported as 2.59 µM (active). For `CCc1nn2c(-c3ccco3)ccnc2c1-c1ccccc1`, the Potency was “inactive”. With `COc1ccc(Cl)cc1NC(=O)c1cc(-c2ccccc2O)n[nH]1` the Potency was 2.91 µM (active). For `C=CCn1c(SCC(C)=O)nc2scc(-c3ccco3)c2c1=O`, the Potency was 0.731 µM (active). In the case of `Clc1ccccc1C=NNc1ccccn1`, the Potency is reported as 2.31 µM (active). For `O=C(Nc1cc(-c2nc3ncccc3o2)ccc1Cl)c1cccs1`, the Potency was 4.11 µM (active). With `C/C(=N\Nc1ccc(F)cc1F)c1ccc(Br)s1` the Potency was 16.4 µM (active). For `O=C(/C=C/c1ccco1)Nc1cccc(S(=O)(=O)N2CCOCC2)c1`, the Potency was 8.2 µM (active). For `CC(/C=N/n1c(-c2ccncc2)n[nH]c1=S)=C\c1ccco1`, the Potency was 2.59 µM (active). For `C#CCSc1nnc(-c2sc3ccccc3c2Cl)o1`, the Potency was 2.59 µM (active). For `O=C(NCCc1c[nH]c2ccccc12)c1ccc([N+](=O)[O-])o1`, the Potency was 5.17 µM (active). With `Cc1cc(-c2sccc2Br)nc(-n2cccc2)n1` the Potency was 3.66 µM (active). For `Cc1cc(=O)oc2c(C(=O)/C=C/c3ccccc3)c(O)ccc12`, the Potency was 2.59 µM (active). In the case of `CC(C)N1C/C(=C/c2cccnc2)C(=O)/C(=C/c2cccnc2)C1`, the Potency is reported as 3.66 µM (active). With `Cc1cc(O)c(NC(=O)c2cc([N+](=O)[O-])ccc2Cl)cc1C` the Potency was 2.31 µM (active). For `Clc1ccc(/C=N/Nc2nnc(Cl)c3ccccc23)cc1`, the Potency was 2.31 µM (active). With `Cc1ccc(S(=O)(=O)c2nc(S(C)(=O)=O)sc2N2CCC(O)CC2)cc1` the Potency was 9.2 µM (active). In the case of `Cc1ccc(Cc2c(-c3ccco3)nc3c4ccccc4ccn23)cc1`, the Potency is reported as 8.2 µM (active). In the case of `CNC(=O)c1ccsc1NC(=O)c1ccc(Cl)s1`, the Potency is reported as 7.31 µM (active). With `c1ccc(N2CC3CCc4ccccc4C3=N2)cc1` (centres undefined) the Potency was 5.8 µM (active). For `NS(=O)(=O)c1ccc(Sc2nc3ccccc3s2)c([N+](=O)[O-])c1`, the Potency was 16.4 µM (active). For `O=C(NN/C(=N/S(=O)(=O)c1ccc(Cl)cc1)c1ccccc1)c1cccc(Cl)c1`, the Potency was 9.2 µM (active). In the case of `O=C(NNC(=O)c1nc(Cl)ccc1Cl)c1ccc(F)cc1`, the Potency is reported as 11.6 µM (active). With `CCNc1nc(NCC)nc(N(C)/N=C/c2ccco2)n1` the Potency was 2.59 µM (active). In the case of `Cc1cc(C)n2nc(/C(C#N)=C/c3ccccn3)c(C#N)c2n1`, the Potency is reported as 18.4 µM (active). In the case of `Cc1ccccc1/C=C1\C(=O)Nc2ccc(F)cc21`, the Potency is reported as 5.17 µM (active). For `N/C(=N\OC(=O)c1cc(Cl)ccc1Cl)c1ccncc1`, the Potency was 5.17 µM (active). For `CCN(CC)c1ccc2c(c1)oc(=O)c1c(Cl)cc(=O)oc12`, the Potency was “inactive”. In the case of `Cc1cc(-c2cccs2)nc(-n2cccc2)n1`, the Potency is reported as 5.17 µM (active). For `Cc1csc(NC(=O)/C=C/c2ccco2)n1`, the Potency was 4.11 µM (active). In the case of `Cc1ccc(-n2nc3c([n+]2[O-])CCc2c-3no[n+]2[O-])cc1`, the Potency is reported as 0.291 µM (active). For `FC(F)(F)c1cc(-c2cccs2)nc2cc(-c3cccs3)nn12`, the Potency was 2.91 µM (active). In the case of `O=c1cc(-c2ccccc2Cl)oc2c(Br)ccc(O)c12`, the Potency is reported as 6.51 µM (active). With `O=C(/C=C/c1ccco1)Nc1ccc(Cl)c(-c2nc3cc(Cl)ccc3o2)c1` the Potency was 1.16 µM (active). For `CCN1C(=O)/C(=C\c2ccco2)C(C(=O)OC)=C1C`, the Potency was 3.26 µM (active). With `O=C(CN1C(=O)S/C(=C\c2ccccc2Cl)C1=O)NC1C=CS(=O)(=O)C1` (centres undefined) the Potency was 18.4 µM (active). In the case of `CC(/C=C/c1ccco1)=N\NC(=O)CNc1ccc2ccccc2c1`, the Potency is reported as 16.4 µM (active). For `O=C(CSc1nccc(-c2cccs2)n1)Nc1cccc(Cl)c1`, the Potency was 2.06 µM (active). For `COc1ccc([N+](=O)[O-])cc1C1NN=C(c2ccccc2O)S1` (centres undefined), the Potency was 2.91 µM (active). For `O=c1c(-c2ccco2)[n+]([O-])c2ccccc2n1OCc1c(F)cccc1F`, the Potency was 0.58 µM (active). For `C/C(=N\NC(=O)c1c[nH]c2ccccc12)c1ccco1`, the Potency was 3.66 µM (active). In the case of `Oc1ccccc1-n1nc2ccc3nonc3c2n1`, the Potency is reported as 11.6 µM (active). With `Brc1ccccc1/C=N/Nc1ccccn1` the Potency was 6.51 µM (active). With `COC(=O)c1ccccc1NC(=O)COc1ccccc1[N+](=O)[O-]` the Potency was 2.59 µM (active). In the case of `COc1ccc(Cl)cc1C(=O)NC(=S)Nc1nc(C)cc(C)n1`, the Potency is reported as “inactive”. With `Fc1ccc2nc(Nc3nc4c(F)cc(F)cc4s3)sc2c1` the Potency was 2.31 µM (active). In the case of `C/C(=N\NC(=O)c1cccc(Br)c1)c1ccccn1`, the Potency is reported as 4.61 µM (active). In the case of `O=[N+]([O-])c1cccc2ccc(/C=C/c3ccc(F)cc3)nc12`, the Potency is reported as 1.84 µM (active). For `Cn1c(/C(C#N)=C(\O)c2cc(Cl)sc2Cl)nc2ccccc21`, the Potency was 2.31 µM (active). With `Cc1cc(C)c2c(NC(=S)NC(=O)c3ccccc3)nn(C)c2n1` the Potency was 7.31 µM (active). In the case of `Cc1c(Cl)cccc1N=c1c([N+](=O)[O-])nn(-c2ccccc2)n1O`, the Potency is reported as 2.31 µM (active). With `Clc1nc2sccn2c1/C=N/n1cnc2ccccc21` the Potency was 2.59 µM (active). In the case of `COc1ccc(C(C#N)=C2C=CC(=NO)C=C2)cc1`, the Potency is reported as 1.3 µM (active). With `O=C(Nc1ncc2c(n1)-c1ccccc1CC2)c1cccs1` the Potency was 2.31 µM (active). With `c1cc2c3c(cccc3c1)NN=N2` the Potency was 20.6 µM (active). For `Cc1sc(NC(=S)NC(=O)c2ccccc2)c(C#N)c1C`, the Potency was “inactive”. With `CCN1CCN(c2sc(S(C)(=O)=O)nc2S(=O)(=O)c2ccc(Cl)cc2)CC1` the Potency was 14.6 µM (active). With `Fc1cccc(Cc2c(-c3ccco3)nc3c4ccccc4ccn23)c1` the Potency was 2.91 µM (active). For `O=C(Nc1ccc2nsnc2c1)c1cccs1`, the Potency was 6.51 µM (active). In the case of `O=c1oc2ccccc2cc1-c1nc2c(s1)CCc1ccccc1-2`, the Potency is reported as 3.26 µM (active).

— PubChem BioAssay AID651593 (National Center for Advancing Translational Sciences (NCATS), 2012)
Potency is the fitted concentration of half-maximal effect.
